Results filed as inconclusive are left out. Active and inactive are the calls of the source. Unless noted, the call rests on the fitted dose curve; in most records, active means well fitted curve in the direction sought with a large enough effect in the repeat runs; inconclusive means weak or mixed curves; inactive means no such curve, though single readings can be large; an effect the other way counts as inactive or inconclusive.
Legend:
[1] = target: Nuclear receptor subfamily 1 group I member 3 (Homo sapiens) (UniProt Q14994); assay: qHTS assay to identify small molecule agonists of the constitutive androstane receptor (CAR) signaling pathway (AID 1224839); further: nearly all actives have a fitted effect of over 15% in size
In short: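 A 15-concentration quantitative screen uses HepG2 cells co-transfected stably with human CAR and CYP2B6-2.2kb reporter. Treatment lasts 24 h with 0.75 uM PK11195 final present; ONE-Glo luminescence is the signal.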

[2] = qHTS assay to identify small molecule antagonists of the estrogen related receptor signaling pathway with the pleiotropic PPARgamma coactivator (PGC) from Tox21 10K library - cell viability counter screen (AID 1224840; active means well fitted cell-killing curve with a large enough effect in the repeat runs, not every such curve was filed as active; further: nearly all actives have a fitted effect of over 40% in size)
In short: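 Fluorescence read-out of CellTiter-Fluor viability reagent, added after cells had been exposed to compound in DMSO for 17.5 h at 37 C; 30 min development at 37 C/5% CO2. Cells: PGC/ERR line, 2,000/well.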

[3] = qHTS assay to identify small molecule antagonists of the estrogen related receptor signaling pathway with the pleiotropic PPARgamma coactivator (PGC) from Tox21 10K library (AID 1224841; call rule not given here; further: actives are mostly falling curves and most rising ones were filed inactive; nearly all actives have a fitted effect of over 50% in size)
In short: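 Luminescence read-out (One-Glo luciferase reagent, 30 min at room temperature) from PGC/ERR cells exposed to DMSO-dissolved test compounds for 18 h at 37 C; cells, 2,000 per well, had been preincubated 6 h before compound transfer.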

[4] = qHTS assay to identify small molecule agonists of the estrogen related receptor signaling pathway with the pleiotropic PPARgamma coactivator (PGC) from Tox21 10K library (AID 1224842); further: nearly all actives have a fitted effect of over 15% in size
In short: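 PGC/ERR reporter cell line, 2,000 cells per well, incubated 6 h at 37 C before 23 nL compound in DMSO was added. After 18 h at 37 C, One-Glo luminescence read following 30 min at room temperature.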

[5] = qHTS assay to identify small molecule agonists of the hypoxia (HIF-1) signaling pathway - cell viability counter screen (AID 1224844; calls by dose curve; further: nearly all actives have a fitted effect of over 50% in size)
In short: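 CellTiter-Glo luminescence read-out, 30 min RT, taken in the same wells as the beta-lactamase HRE reporter assay; HRE-bla ME-180 cells, 0.5% dialyzed FBS, 17 hr compound treatment at 37C, 5% CO2.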

[6] = qHTS assay to identify small molecule agonists of H2AX (AID 1224845; active means well fitted activation curve with a large enough effect in the signal ratio in the repeat runs, not every such curve was filed as active; the % refers to the signal ratio)
In short: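 Wild-type CHO-K1 cells, plated overnight, exposed 3hr at 37C to 15 concentrations (0.76% DMSO final). Lysed, then HTRF anti-pH2AX (S139) cryptate and anti-H2AX-d2 antibodies, 24 hr room temperature; 665/620 nm emission read.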

[7] = qHTS assay to identify small molecule agonists of H2AX - cell viability counter screen (AID 1224847; calls by dose curve; further: top concentration of the series differs between compounds; nearly all actives have a fitted effect of over 30% in size)
In short: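 We seed wild-type CHO-K1 cells overnight, treat them for 3 hr at 37C with compounds in 15-concentration series, and quantify remaining viability by CellTiter-Glo luminescence.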

[8] = qHTS assay to identify small molecule antagonists of the estrogen related receptor (ERR) signaling pathway from Tox21 library (AID 1224848); further: nearly all actives have a fitted effect of over 50% in size
In short: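 Compounds dissolved in DMSO are pin-transferred onto ERR reporter cells (2,000 per well) that have settled for 6 h at 37 C. Plates then incubate 18 h at 37 C before ONE-Glo luciferase reagent and a luminescence read 30 min later.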

[9] = qHTS assay to identify small molecule agonists of the estrogen related receptor (ERR) signaling pathway from Tox21 library (AID 1224849; calls by dose curve; further: nearly all actives have a fitted effect of over 15% in size); conditions: ERR reporter cell line, ONE-Glo luciferase, 18 h; at 92.4 µM (top of the series) unless noted
In short: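 Luminescence readout (ONE-Glo, 30 min RT) after 18 h compound exposure at 37 C of NTP-supplied ERR reporter cells; cells were plated 6 h before compound addition by pin tool.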

[10] = qHTS RealTime-Glo MT Cell Viability Assay in HepG2 cells - 24 hour (AID 1224867); further: nearly all actives have a fitted effect of over 50% in size
In short: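 Cells + NanoLuc/prosubstrate dispensed (600 cells/well) → 5 h at 37 C/5% CO2 → compounds in DMSO transferred → 40 h incubation at 37 C, luminescence read at 0, 8, 16, 24, 32, 40 h.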

[11] = qHTS RealTime-Glo MT Cell Viability Assay in HEK293 cells - 32 hour (AID 1224868)
In short: (§1)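 Tox21 10K qHTS, HEK293, 600 cells/well, RealTime-Glo reagent co-dispensed with cells; 5 h preincubation, compound by pintool, 37 C, luminescence at 0–40 h.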

[12] = qHTS RealTime-Glo MT Cell Viability Assay in HepG2 cells - 40 hour (AID 1224870); further: nearly all actives have a fitted effect of over 50% in size
In short: (§2)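 HepG2 cells (600/well) mixed with RealTime-Glo MT reagent, settled 5 h at 37 C/5% CO2 before compound addition. Nonlytic NanoLuc luminescence from viable-cell prosubstrate reduction read repeatedly during 40 h treatment at 37 C.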

[13] = qHTS RealTime-Glo MT Cell Viability Assay in HEK293 cells - 16 hour (AID 1224872)
In short: as §1

[14] = qHTS RealTime-Glo MT Cell Viability Assay in HepG2 cells - 8 hour (AID 1224873); further: nearly all actives have a fitted effect of over 55% in size
In short: as §2

[15] = qHTS RealTime-Glo MT Cell Viability Assay in HEK293 cells - 40 hour (AID 1224874); conditions: RealTime-Glo luminescence; max response: active compounds read low; further: nearly all actives have a fitted effect of over 50% in size
In short: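 Luminescence readout at each listed time point; HEK293, 600 cells/well, RealTime-Glo MT reagent added with cells; compounds pinned (23 nL in DMSO) after 5 h at 37 C; continuous culture at 37 C.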

[16] = A CellTox Green Cytotoxicity Assay to monitor cytotoxicity in HEK293 cells - 40 hour (AID 1224871); further: nearly all actives have a fitted effect of over 45% in size
In short: (§3)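 Read-out: fluorescence of a cell-impermeant cyanine dye staining DNA of dead cells, proportional to cytotoxicity. HEK293, 600 cells/well with reagent, compound (23 nL DMSO) added after 5 h; reads at 0, 8, 16, 24, 32, 40 h.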

[17] = target: Thyrotropin receptor (Homo sapiens) (UniProt P16473); assay: qHTS assay to identify small molecule agonists of the thyroid stimulating hormone receptor (TSHR) signaling pathway (AID 1224843; calls by dose curve; further: nearly all actives have a fitted effect of over 45% in size)
In short: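 HEK293/TSHR, 800 cells/well; cpd 30 min RT; add cAMP-d2 + anti-cAMP-cryptate, 1 h RT; fluorescence read on plate reader. 15-pt titration, n=3.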

[18] = qHTS assay to identify small molecule agonists of the hypoxia (HIF-1) signaling pathway (AID 1224846; active means well fitted activation curve with a large enough effect in the signal ratio in the repeat runs, not every such curve was filed as active; the % refers to the signal ratio)
In short: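 Beta-lactamase FRET read-out (CCF4-AM substrate) from ME-180 cells carrying an HRE-driven bla reporter, after 17 hrs compound exposure at 37C/5% CO2. Cells were seeded at 2,000 per well in 0.5% dialyzed FBS medium and preincubated 5 hrs.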

[19] = A CellTox Green Cytotoxicity Assay to monitor cytotoxicity in HEK293 cells - 0 hour (AID 1224869); further: nearly all actives have a fitted effect of over 50% in size
In short: as §3

[20] = A CellTox Green Cytotoxicity Assay to monitor cytotoxicity in HEK293 cells - 24 hour (AID 1224875); further: nearly all actives have a fitted effect of over 45% in size
In short: as §3
On the % scale 0 is the no-effect control and ±100 the full control effect.

Chain of Thyrotropin receptor (Homo sapiens) (P16473 whole entry, looked up): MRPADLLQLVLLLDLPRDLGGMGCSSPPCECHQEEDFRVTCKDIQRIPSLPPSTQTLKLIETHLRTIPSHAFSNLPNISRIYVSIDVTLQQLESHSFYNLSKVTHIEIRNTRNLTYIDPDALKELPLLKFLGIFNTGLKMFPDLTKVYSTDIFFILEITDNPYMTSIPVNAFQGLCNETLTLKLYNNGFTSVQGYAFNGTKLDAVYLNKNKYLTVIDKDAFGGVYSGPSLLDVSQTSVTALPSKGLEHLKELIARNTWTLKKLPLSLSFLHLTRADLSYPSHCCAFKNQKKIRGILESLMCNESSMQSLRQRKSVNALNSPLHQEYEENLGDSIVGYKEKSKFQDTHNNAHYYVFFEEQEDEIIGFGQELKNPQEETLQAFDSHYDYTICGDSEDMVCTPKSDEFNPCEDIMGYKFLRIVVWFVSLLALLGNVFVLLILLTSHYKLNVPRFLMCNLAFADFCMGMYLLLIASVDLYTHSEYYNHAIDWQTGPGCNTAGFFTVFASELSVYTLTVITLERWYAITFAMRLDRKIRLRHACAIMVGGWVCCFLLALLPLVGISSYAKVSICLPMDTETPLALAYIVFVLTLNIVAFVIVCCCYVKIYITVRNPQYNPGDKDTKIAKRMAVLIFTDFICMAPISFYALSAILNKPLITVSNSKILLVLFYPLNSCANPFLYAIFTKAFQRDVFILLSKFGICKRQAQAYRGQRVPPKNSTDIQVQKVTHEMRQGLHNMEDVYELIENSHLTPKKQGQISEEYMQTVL
Chain of Nuclear receptor subfamily 1 group I member 3 (Homo sapiens) (Q14994 whole entry, looked up): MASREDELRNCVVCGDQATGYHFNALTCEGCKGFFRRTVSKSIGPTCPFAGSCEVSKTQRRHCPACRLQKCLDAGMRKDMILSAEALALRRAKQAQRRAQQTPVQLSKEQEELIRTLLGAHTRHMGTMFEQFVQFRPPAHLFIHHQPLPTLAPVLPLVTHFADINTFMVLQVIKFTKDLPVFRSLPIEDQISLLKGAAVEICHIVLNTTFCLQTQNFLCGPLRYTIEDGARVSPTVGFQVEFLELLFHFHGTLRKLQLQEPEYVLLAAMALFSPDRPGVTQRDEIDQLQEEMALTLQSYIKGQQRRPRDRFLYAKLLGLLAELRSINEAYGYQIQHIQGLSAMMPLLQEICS

CC(C)(C)NC[C@H](O)COc1cccc2c1CCCC2=O
inactive: Potency [1] | outcome [2] | outcome [3] | outcome [4] | outcome [5] | outcome [6] | outcome [7] | Potency [8] | activity change, positive = activation [9] 4.14% [at 42.5 µM] | outcome [10] | Potency [11] | outcome [12] | Potency [13] | outcome [14] | max response [15] -12%

c1ccc2cnccc2c1
inactive: Potency [1] | outcome [2] | outcome [4] | outcome [5] | outcome [6] | outcome [7] | Potency [8] | activity change, positive = activation [9] 7.4% | outcome [10] | Potency [11] | outcome [12] | Potency [16] | Potency [13] | outcome [14] | max response [15] 9.26%

OCC1CCC(CO)CC1 (configuration not stated)
inactive: Potency [1] | outcome [2] | outcome [17] | outcome [5] | outcome [6] | outcome [18] | outcome [7] | outcome [10] | Potency [11] | Potency [19] | outcome [12] | Potency [16] | Potency [13] | outcome [14] | max response [15] 6.03%

CC1=C(C(=O)O)N2C(=O)[C@@H](NC(=O)[C@H](N)c3ccccc3)[C@H]2SC1
inactive: Potency [1] | outcome [2] | outcome [3] | outcome [4] | outcome [5] | outcome [7] | Potency [8] | activity change, positive = activation [9] 5.12% [at 42.5 µM] | outcome [10] | Potency [11] | Potency [19] | outcome [12] | Potency [16] | Potency [13] | outcome [14] | max response [15] 0.975% | Potency [20]

CC(=O)OC1CCCCC1C(C)(C)C (configuration not stated)
inactive: Potency [1] | outcome [2] | outcome [17] | outcome [5] | outcome [6] | outcome [18] | outcome [7] | outcome [10] | Potency [11] | Potency [19] | outcome [12] | Potency [16] | Potency [13] | outcome [14] | max response [15] 3.56% | Potency [20]

CCC(=O)CC
inactive: Potency [1] | outcome [2] | outcome [3] | outcome [4] | outcome [5] | outcome [18] | outcome [7] | Potency [8] | activity change, positive = activation [9] 4.37% | Potency [11] | Potency [19] | outcome [12] | Potency [16] | Potency [13] | outcome [14] | max response [15] 4.81% | Potency [20]

COc1cc(/C=C/C(N)=O)cc(OC)c1OC
inactive: Potency [1] | outcome [2] | outcome [17] | outcome [5] | outcome [6] | outcome [18] | outcome [7] | outcome [10] | Potency [11] | Potency [19] | outcome [12] | Potency [16] | Potency [13] | outcome [14] | max response [15] -21.8% | Potency [20]

N#Cc1ccccc1O
inactive: Potency [1] | outcome [2] | outcome [17] | outcome [5] | outcome [6] | outcome [18] | outcome [10] | Potency [11] | Potency [19] | outcome [12] | Potency [16] | Potency [13] | outcome [14] | max response [15] 15.1% | Potency [20]

OC1(c2ccc(Cl)cc2)CCNCC1
inactive: Potency [1] | outcome [2] | outcome [17] | outcome [5] | outcome [6] | outcome [18] | outcome [7] | outcome [10] | Potency [11] | outcome [12] | Potency [16] | outcome [14] | max response [15] 3.5% | Potency [20]

COCCc1ccccn1
inactive: Potency [1] | outcome [2] | outcome [17] | outcome [5] | outcome [6] | outcome [18] | outcome [7] | outcome [10] | Potency [11] | Potency [19] | outcome [12] | Potency [16] | Potency [13] | max response [15] -3.81% | Potency [20]

CC(=O)C(C)O (configuration not stated)
inactive: Potency [1] | outcome [2] | outcome [17] | outcome [5] | outcome [6] | outcome [18] | outcome [7] | outcome [10] | Potency [11] | Potency [19] | outcome [12] | Potency [16] | Potency [13] | outcome [14] | max response [15] 16% | Potency [20]

CC12CCC(C1)C(C)(C)C2O (configuration not stated)
inactive: Potency [1] | outcome [2] | outcome [17] | outcome [5] | outcome [6] | outcome [18] | outcome [7] | outcome [10] | outcome [12] | Potency [13] | outcome [14]

OCC1(CO)COCOC1
inactive: Potency [1] | outcome [2] | outcome [17] | outcome [5] | outcome [6] | outcome [18] | outcome [7] | outcome [10] | Potency [11] | Potency [19] | outcome [12] | Potency [16] | Potency [13] | outcome [14] | max response [15] -1.51% | Potency [20]

COC(=O)c1ccccc1C(=O)O
inactive: Potency [1] | outcome [2] | outcome [17] | outcome [5] | outcome [6] | outcome [18] | outcome [7] | outcome [10] | Potency [11] | Potency [19] | outcome [12] | Potency [16] | Potency [13] | outcome [14] | max response [15] -0.818% | Potency [20]

CCCCCCCCCCOC(C)=O
inactive: Potency [1] | outcome [2] | outcome [17] | outcome [5] | outcome [6] | outcome [18] | outcome [7] | outcome [10] | Potency [11] | Potency [19] | outcome [12] | Potency [16] | Potency [13] | outcome [14] | max response [15] 0.865% | Potency [20]

Cc1ccc(C(=O)O)cc1[N+](=O)[O-]
inactive: Potency [1] | outcome [2] | outcome [17] | outcome [5] | outcome [6] | outcome [18] | outcome [7] | outcome [10] | Potency [11] | Potency [19] | outcome [12] | Potency [16] | Potency [13] | outcome [14] | max response [15] 6.44% | Potency [20]

C#CCN[C@@H]1CCc2ccccc21
inactive: Potency [1] | outcome [2] | outcome [17] | outcome [5] | outcome [6] | outcome [18] | outcome [7] | outcome [10] | Potency [11] | Potency [19] | outcome [12] | Potency [16] | Potency [13] | outcome [14] | max response [15] -4.89% | Potency [20]

— PubChem BioAssay (Tox21)
